Experimental data reported in the supplement of paper PMC6555819.

How the values were obtained:
Test in all cases: PBM binding z-score (relative to random genomic background probes); higher = stronger binding; sequences stand for … in GC…GCGATTGACAGCGTAGAATGAAGG
[1] = tested on: FXR:RXRa (NR concentration 270 nM, RXRa partner concentration 90 nM)
How it was run: (§1)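 For binding z-scores, the reference was random background probes on custom Agilent 4×180K protein-binding microarrays. These arrays were incubated 1 h with ligand-free nuclear receptor dimers in PBS pH 7.4, 2% milk, 0.02% Triton X-100, 1 mM DTT, 0.2 mg/mL BSA and 0.4 mg/ml salmon testes DNA. Fluorescence was scanned after antibody detection of each partner (one per run) and regression-normalized.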

[2] = tested on: LXRa:RXRa (NR concentration 270 nM, RXRa partner concentration 90 nM)
How it was run: as §1

[3] = tested on: LXRa homodimer (NR concentration 270 nM)
How it was run: as §1

[4] = tested on: LXRb:RXRa (NR concentration 270 nM, RXRa partner concentration 90 nM)
How it was run: as §1

[5] = tested on: LXRb homodimer (NR concentration 270 nM)
How it was run: as §1

[6] = tested on: PPARa:RXRa (NR concentration 270 nM, RXRa partner concentration 90 nM)
How it was run: as §1

[7] = tested on: PPARg:RXRa (NR concentration 180 nM, RXRa partner concentration 90 nM)
How it was run: as §1

[8] = tested on: PPARg:RXRa 270nM:90nM, anti-RXR (NR concentration 270 nM, RXRa partner concentration 90 nM)
How it was run: as §1

[9] = tested on: PPARg:RXRa 30nM:10nM, anti-RXR (NR concentration 30 nM, RXRa partner concentration 10 nM)
How it was run: as §1

[10] = tested on: PPARg:RXRa 90nM:30nM, anti-RXR (NR concentration 90 nM, RXRa partner concentration 30 nM)
How it was run: as §1

Sequence | PBM binding z-score [1] | PBM binding z-score [2] | PBM binding z-score [3] | PBM binding z-score [4] | PBM binding z-score [5] | PBM binding z-score [6] | PBM binding z-score [7] | PBM binding z-score [8] | PBM binding z-score [9] | PBM binding z-score [10]
TCGAGTAGGTTACCTATGGGGCATTCAGCTTTCT | 0.0442 | 1.74 | -0.775 | 0.927 | -1.31 | 1.24 | 0.475 | 1.01 | 1.17 | 1.17
GGAACGAGGGCATTCGAGTTGATAACATGGCGAT | 1.09 | 1.76 | -0.0799 | 0.415 | -0.451 | 1.56 | 1.3 | 0.636 | -0.0941 | 0.231
CCTAGCAGGCCAACCTGGGTCACTCAAGGCTTGA | 1.14 | 1.36 | -0.307 | 1.16 | -1.09 | 2.05 | 0.131 | 0.239 | -0.969 | -0.0466
GATACATGGTCAAGGCCAGAGTACGCGTATTGAT | -0.39 | -0.622 | -0.276 | -0.463 | -0.821 | -0.215 | 0.872 | 0.016 | 0.162 | 0.303
AATACAAGGTCACTAGGCCAGAGTAGGTACGAAT | 7.35 | 6.14 | 4.32 | 4.79 | 2.19 | 6.29 | 8.24 | 6.63 | 3.8 | 6.05
TGTAGTTGGTCAAAGGTCACACACTCGAAATGCG | 5.82 | 5.9 | 3.8 | 5.42 | 1.98 | 6.69 | 11 | 9.78 | 10.1 | 11.7
CATACTAGGTCACCGGAAGGTCAAAGTCCGCATG | 5.94 | 6.26 | 5.63 | 5.54 | 2.08 | 5.71 | 8.32 | 7.18 | 4.5 | 6.47
ATCTCAAGGTAAAAGTTCAGTGAATCCCGAGGAT | 1.18 | 1.66 | 1.12 | 0.879 | 0.539 | 3.08 | 3.54 | 4.49 | 2.83 | 4.24
GCAGCTAGGTCAACTGATGGTCAGCTAAAGCTCG | 3.76 | 2.29 | -0.24 | 1.56 | -0.578 | 3.37 | 2.48 | 3.01 | 0.457 | 1.89
TCTTGTAGATCAACAGGAGGTTAAGAAGGATCGA | 0.614 | 0.955 | 0.0858 | 0.854 | -0.55 | 1.34 | 0.000249 | 1.23 | 2.58 | 1.73
AGAATGAGGTTAAGCTCAGGGAAACAGAATACAT | 2.88 | 1.94 | -0.491 | 1.79 | -0.626 | 3.77 | 2.4 | 2.58 | 0.895 | 1.48
CCGTCTGGGGCAAGGTTACCATAACGCACAGCCA | 0.304 | 0.595 | -0.295 | 0.486 | -1.06 | 1.47 | 1.66 | 2.36 | 0.376 | 1.93
CGTCCAAGGTCAGCAGGTCAGTAAAAGCGACGTG | 5.97 | 4.07 | 0.614 | 3.22 | -0.235 | 4.9 | 3.97 | 4.43 | 1.37 | 2.87
GCTATTAGTTGAAAGGGCCACCGAATGATTCTCG | -0.0568 | 0.0381 | -0.327 | -0.256 | -0.647 | 0.401 | 0.611 | 1.6 | 0.211 | 0.953
ATCTCGAGGTAAGACTCAGTTCAGTGAAGAACGC | 0.0769 | -0.0595 | -0.0445 | -0.053 | -0.194 | 0.0746 | 0.0104 | -0.287 | -0.212 | -0.236
TCTTGTAGATCCATAGAGGTTAAGAAAGTGCGCT | 0.485 | 3.32 | -0.138 | 1.43 | 0.453 | 1.16 | -0.272 | 1.18 | 2.32 | 1.65
CGTCCAAGGTCAGCAGGTCAGTGAAAGCGACGTG | 5.62 | 4 | 0.313 | 3.11 | -0.277 | 4.76 | 4.12 | 4.39 | 0.905 | 2.91
CCTCGGCGGACAGAAGGTCAGAGCTGTCCGCTTT | 1.18 | 1.29 | -0.126 | 0.771 | -1.09 | 1.64 | -0.606 | 0.898 | -0.662 | -0.0722
ATCTCTAAGTAAAAGTTCAGTGAATCCCGAGGAT | 0.433 | 1.11 | 1.36 | 0.807 | 1.04 | 1.6 | 1.9 | 3.87 | 2.04 | 3.47
ATCTCTAGGTAAAAGTTCAGTGCATCCCGAGGAT | 0.914 | 1.67 | 1.72 | 0.979 | 0.86 | 4.39 | 8.17 | 7.48 | 7.56 | 8.52
AGAATGAGGATATTAAGATCAGGGAATTGCGGTC | -0.251 | -0.424 | 0.0165 | -0.53 | -0.355 | -0.323 | 0.311 | -0.0295 | -0.0325 | -0.182
TCACATAGGTAAAGGTGAAAGTCGAACGATATGA | 1.25 | 1.8 | 0.139 | 1.69 | -0.00674 | 3.07 | 2.67 | 3.48 | 4.04 | 3.75
GGAACGAGGGCATTCGAGGTGATAGCATGGCGAT | 1.32 | 3.38 | -0.432 | 0.556 | -0.578 | 2 | 1.28 | 0.75 | 0.0745 | 0.494
ATCTCTAGGTAAAGATAGTTCAGTTAATGCAAAT | 0.733 | 4.33 | 1.07 | 1.39 | 0.619 | 0.689 | 0.743 | 0.482 | 0.448 | 0.659
